We go through 17 compounds from PubChem BioAssay (NCI).

This is part of a sample that, as a whole, favours compounds with a hit. Of some 83,000 tested, about 20% had one in any assay.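 Assay: single dose, 48 h. Readout: percent growth (0 = no net growth; negative = cell death). Active: <10.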 The source made the active and inactive calls.

The first assay has as its system CAKI-1 renal. The assay is described as follows: NCI-60 one-dose screen, 48 h (100 = growth as untreated, 0 = no growth, -100 = all killed). Particulars: 10 µM.
Turning to `CCCCNc1cc(C(=O)O)cc(S(N)(=O)=O)c1Oc1ccccc1`, the growth was 89.3% (inactive). With `Cc1ccc(-c2nc3c(N=Nc4ccc(S(N)(=O)=O)cc4)c(N)nn3c(N)c2C#N)cc1`, the growth was 41% (inactive). Same read-out and setting: then `CC(NCCC(c1ccccc1)c1ccccc1)c1ccccc1` (stereo not given), with 42.3% (inactive). The same measure, in the same setting: in the case of `Cc1ccc(N(CC2=NCCN2)c2cccc(O)c2)cc1` it was 90% (inactive).

In the case of `COc1ccc(C[C@H](N)C(=O)N[C@@H]2[C@@H](CO)OC(n3cnc4c(N(C)C)ncnc43)[C@@H]2O)cc1` (stereo not given in full), the growth is 42.8% (inactive). Still for that read-out and setting: in the case of `CC1CCc2cc(F)cc3c(=O)c(C(=O)O)cn1c23` (stereo not given) it was 81% (inactive); in that of `CN(C)CC/C=C1\c2ccccc2Sc2ccc(Cl)cc21`, 52.7% (inactive). The same measure, in the same setting: in the case of `O=C(COc1ccc(Cl)cc1)N1CCN(Cc2ccc3c(c2)OCO3)CC1` it was 76.6% (inactive); in that of `COc1cc(NS(=O)(=O)c2ccc(N)cc2)ncn1`, 94.6% (inactive). Regarding `CC(=O)Nc1ccc(OC(=O)c2ccccc2O)cc1`, the growth is 91.3% (inactive). Take `C=C1c2c(Cl)ccc(O)c2C(O)=C2C(=O)[C@]3(O)C(O)=C(C(N)=O)C(=O)[C@@H](N(C)C)[C@@H]3[C@@H](O)[C@H]12`: the growth is 3.62% (active). Same read-out and setting: then `COc1ccc(/C=C/C(=O)c2ccc(-n3cc(CN4CCN(c5cc6c(cc5F)c(=O)c(C(=O)O)cn6C5CC5)CC4)nn3)cc2)cc1OC`, with 60% (inactive); and `COC(=O)Nc1nc2ccc(Sc3ccccc3)cc2[nH]1`, with 39.1% (inactive).

The test system of the next assay is A498 renal. The assay is described as above. Particulars: 10 µM unless noted.
In the case of `CCCCNc1cc(C(=O)O)cc(S(N)(=O)=O)c1Oc1ccccc1`, the growth is 89.1% (inactive). With `Cc1ccc(-c2nc3c(N=Nc4ccc(S(N)(=O)=O)cc4)c(N)nn3c(N)c2C#N)cc1`, the growth was 59.3% (inactive).

Consider `CCN(CC)c1ccc(C2CC(c3cc(OC)c(OC)c(OC)c3)=NN2)cc1` (stereo not given), for which the growth is -2.94% (active). As for `CC(NCCC(c1ccccc1)c1ccccc1)c1ccccc1` (stereo not given), the growth was 63.8% (inactive).

As to `Cc1ccc(N(CC2=NCCN2)c2cccc(O)c2)cc1`, the growth is 93.8% (inactive). Same read-out and setting: then `COc1ccc(C[C@H](N)C(=O)N[C@@H]2[C@@H](CO)OC(n3cnc4c(N(C)C)ncnc43)[C@@H]2O)cc1` (stereo not given in full), with -65.6% (active); and `CC1CCc2cc(F)cc3c(=O)c(C(=O)O)cn1c23` (stereo not given), with 88.1% (inactive); and `c1coc(CSc2ncnc3nc[nH]c23)c1`, with 90.8% (inactive). Still for that read-out and setting: then `CN(C)CC/C=C1\c2ccccc2Sc2ccc(Cl)cc21`, with 89.5% (inactive); and `O=C(COc1ccc(Cl)cc1)N1CCN(Cc2ccc3c(c2)OCO3)CC1`, with 84.5% (inactive); and `COc1cc(NS(=O)(=O)c2ccc(N)cc2)ncn1`, with 106% (inactive). The same measure, in the same setting: then `CC(=O)Nc1ccc(OC(=O)c2ccccc2O)cc1`, with 84.5% (inactive); and `COc1cccc(C2CC(c3cc(OC)c(OC)c(OC)c3)=NN2)c1` (stereo not given), with 82.2% (inactive). With `COc1cc(C(=O)N2CCN(C(=O)c3cc(OC)c(OCc4ccccc4)cc3N)CC2)c(N)cc1OCc1ccccc1`, the growth is 132% (inactive). Regarding `C=C1c2c(Cl)ccc(O)c2C(O)=C2C(=O)[C@]3(O)C(O)=C(C(N)=O)C(=O)[C@@H](N(C)C)[C@@H]3[C@@H](O)[C@H]12`, the growth is -10% (active). For `COc1ccc(/C=C/C(=O)c2ccc(-n3cc(CN4CCN(c5cc6c(cc5F)c(=O)c(C(=O)O)cn6C5CC5)CC4)nn3)cc2)cc1OC`, the growth was 54.4% (inactive). In the case of `COC(=O)Nc1nc2ccc(Sc3ccccc3)cc2[nH]1`, the growth was 13.9% (inactive).
